From the supplement of paper PMC8728848
The entries come from a sample that favours the strongest signals as a whole.

Assays:
Experiment in all cases: glycan array binding signal (z-score within array); higher = stronger binding
Conditions in all cases: glycan notation: IUPAC condensed, linker removed
[1] = tested on: Fuc(a1-2)Gal6S(b1-3)GlcNAc
Method in brief: (§1)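 Glycan array data came from 3228 arrays in the Consortium for Functional Glycomics database, and only arrays with an available protein sequence were kept. Glycan names were put into IUPAC-condensed notation, and columns mapping to the same glycan were averaged. The binding signal is a within-array Z-score, averaged across arrays of one protein sequence run at different concentrations or buffers and across linkers. A negative Z-score can be read as non-binding.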

[2] = tested on: Fuc(a1-2)[Gal(a1-3)]Gal(b1-3)GlcNAc(b1-3)GalNAc
Method in brief: as §1

[3] = tested on: Fuc(a1-2)[Gal(a1-3)]Gal(b1-4)[Fuc(a1-3)]GlcNAc
Method in brief: as §1

[4] = tested on: Fuc(a1-2)[GalNAc(a1-3)]Gal(b1-3)GalNAc(a1-3)[Fuc(a1-2)]Gal(b1-4)GlcNAc
Method in brief: as §1

[5] = tested on: Fuc(a1-2)[GalNAc(a1-3)]Gal(b1-4)GlcNAc(b1-2)Man(a1-3)[Fuc(a1-2)[GalNAc(a1-3)]Gal(b1-4)GlcNAc(b1-2)Man(a1-6)]Man(b1-4)GlcNAc(b1-4)[Fuc(a1-6)]GlcNAc
Method in brief: as §1

[6] = tested on: Fuc(a1-2)Gal6S(b1-4)Glc6S
Method in brief: as §1

[7] = tested on: Fuc(a1-2)Gal
Method in brief: as §1

[8] = tested on: Fuc(a1-2)[Gal(a1-3)]Gal(b1-3)GlcNAc
Method in brief: as §1

[9] = tested on: Fuc(a1-2)[GalNAc(a1-3)]Gal(b1-4)GlcNAc(b1-2)Man(a1-3)[Fuc(a1-2)[GalNAc(a1-3)]Gal(b1-4)GlcNAc(b1-2)Man(a1-6)]Man(b1-4)GlcNAc(b1-4)GlcNAc
Method in brief: as §1

[10] = tested on: Fuc(a1-2)Gal6S(b1-4)Glc
Method in brief: as §1

[11] = tested on: Fuc(a1-2)[Gal(a1-3)]Gal(b1-3)GalNAc
Method in brief: as §1

[12] = tested on: Fuc(a1-2)[GalNAc(a1-3)]Gal(b1-3)GlcNAc(b1-2)Man(a1-3)[Fuc(a1-2)[GalNAc(a1-3)]Gal(b1-3)GlcNAc(b1-2)Man(a1-6)]Man(b1-4)GlcNAc(b1-4)GlcNAc
Method in brief: as §1

[13] = tested on: Fuc(a1-2)[Gal(a1-3)]Gal(b1-3)GlcNAc(b1-6)GalNAc
Method in brief: as §1

[14] = tested on: Fuc(a1-2)[Gal(a1-3)]Gal(b1-4)GlcNAc(b1-2)Man(a1-3)[Fuc(a1-2)[Gal(a1-3)]Gal(b1-4)GlcNAc(b1-2)Man(a1-6)]Man(b1-4)GlcNAc(b1-4)GlcNAc
Method in brief: as §1

[15] = tested on: Fuc(a1-2)[Gal(a1-3)]Gal(b1-4)[Fuc(a1-3)]Glc
Method in brief: as §1

[16] = tested on: Fuc(a1-2)[Gal(a1-4)]Gal(b1-4)GlcNAc
Method in brief: as §1

[17] = tested on: Fuc(a1-2)[GalNAc(a1-3)]Gal(b1-3)GalNAc(b1-3)Gal(a1-4)Gal(b1-4)Glc
Method in brief: as §1

[18] = tested on: Fuc(a1-2)[GalNAc(a1-3)]Gal(b1-3)GlcNAc
Method in brief: as §1

[19] = tested on: Fuc(a1-2)[Gal(a1-3)]Gal(b1-4)GlcNAc
Method in brief: as §1

AgI/IIC123-GFP (Streptococcus mutans) was tested, and the “glycan array binding signal (z-score)” value [1] was 4.98, the “glycan array binding signal (z-score)” value [2] was -0.567 and the “glycan array binding signal (z-score)” value [3] was -0.047. For the same substance, the “glycan array binding signal (z-score)” value [4] was -0.259 and the “glycan array binding signal (z-score)” value [5] was -0.549.

For Actinohivin (Actinomycete K97), the “glycan array binding signal (z-score)” value [6] was -0.121, the “glycan array binding signal (z-score)” value [7] was -0.161 and the “glycan array binding signal (z-score)” value [8] was -0.173. For the same substance, the “glycan array binding signal (z-score)” value [9] was -0.143.

In the case of LcI (Legionella pneumophila), the “glycan array binding signal (z-score)” value [10] is reported as -0.438, the “glycan array binding signal (z-score)” value [11] is reported as -0.622 and the “glycan array binding signal (z-score)” value [12] is reported as -0.301.

In the case of BambL (Burhholderia ambifaria), Q0B4G1, the “glycan array binding signal (z-score)” value [7] is reported as 5.01.

In the case of Epa22, the “glycan array binding signal (z-score)” value [13] is reported as -0.605, the “glycan array binding signal (z-score)” value [14] is reported as -0.038 and the “glycan array binding signal (z-score)” value [15] is reported as -0.341. For the same substance, the “glycan array binding signal (z-score)” value [16] was 1.84 and the “glycan array binding signal (z-score)” value [17] was -0.54.

For GspB (Streptococcus gordonii), Q939N5, the “glycan array binding signal (z-score)” value [8] was -0.728 and the “glycan array binding signal (z-score)” value [18] was 0.192.

“SiiE (Salmonella typhimurium), A0A0H3NVH0” was tested, and the “glycan array binding signal (z-score)” value [19] was -0.344 and the “glycan array binding signal (z-score)” value [3] was -0.019.

“AgI/II Vhelical-GFP (Streptococcus mutans)” was tested, and the “glycan array binding signal (z-score)” value [15] was -0.293 and the “glycan array binding signal (z-score)” value [5] was -0.212.
